Bioassay records (PubChem)
SW480 rerep – A quantitative high throughput screen for small molecules that induce DNA re-replication in SW480 colon adenocarcinoma cells; Potency, µM (series often up to 46.1 µM), without a hit: at the top dose re-replication activation, hits mostly activators; AID 624297, 2012; SW480 DNA re-replication, Hoechst DNA content imaging, 48 h; 340,000 compounds, 1.8% hits; also: potency is read from the fitted curve at half-maximal effect; % of control where 0% means no effect; nearly all actives have a fitted effect of over 55% in size
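Image-based DNA-content assay: after two days of treatment, nuclei were labelled with the DNA dye Hoechst and imaged, and hits were compounds raising the count of nuclei showing high fluorescence intensity.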
KB-3-1 cytotox – qHTS assay for MDR1-selective chemotherapeutics: Primary screen using the parental adenocarcinoma cell KB-3-1; KB-3-1 viability, CellTiter-Glo ATP luminescence, 72 h; Potency, µM (titrated, usually from 46.1 µM), most hits filed as cytotoxic; 400,000 compounds, 1.4% hits; AID 1347075, 2019; also: potency is read from the fitted curve at half-maximal effect; % is scaled to controls: 0 for no effect and ±100 for the full control effect; nearly all actives have a fitted effect of over 60% in size
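Cells are dispensed, compounds pinned in, plates held at 37 °C for 72 h, then CellTiter-Glo is added and luminescence read after 10 minutes. Cell line: parental KB-3-1 in phenol-red-free DMEM, 10% FBS.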
IL1B secr inh – qHTS for Inhibitors of Inflammasome Signaling: IL-1-beta AlphaLISA Primary Screen; activity change, % at 57.5 µM; AID 743279, 2014; 360,000 compounds, 4.7% hits; THP-1 LPS/ATP IL-1B secretion, AlphaLISA, 16 h; hits give low values; in the data active = activity change below about -50%; inconclusive = mostly about -30% to -49%; also: % is scaled to controls: 0 for no effect and ±100 for the full control effect
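THP-1 cells pretreated 1 hr with compounds (up to 57.5 uM final), then stimulated with LPS (250 ng/mL final) plus ATP (1.25 mM final); secreted IL-1B measured by AlphaLISA after 16 hr, decreased signal indicating inhibition.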
MCF10A rereplic – A quantitative high throughput screen for small molecules that induce DNA re-replication in MCF 10a normal breast cells | MCF 10A DNA re-replication, Hoechst nuclear intensity, 48 h | Potency, µM (series often up to 46.1 µM), without a hit: at the top dose activity, positive = re-replication, most hits filed as activators | 350,000 compounds, 2.9% hits; also: potency is read from the fitted curve at half-maximal effect; % of control where 0% means no effect; nearly all actives have a fitted effect of over 50% in size
KB-V1 MDR tox – qHTS assay for MDR1-selective chemotherapeutics: Primary screen using the drug-selected MDR subline cells KB-V1; KB-V1 MDR cells viability, CellTiter-Glo, 72 h; Potency, µM (highest dose often 46.1 µM), actives largely listed as cytotoxic; 400,000 compounds, 3.4% hits; also: potency is read from the fitted curve at half-maximal effect; % is scaled to controls: 0 for no effect and ±100 for the full control effect; nearly all actives have a fitted effect of over 60% in size
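KB-V1 MDR subline cells in DMEM (phenol-red free, 10% FBS) exposed to compounds in qHTS concentration series for 72 h at 37 degrees C. Viability read by CellTiter-Glo luminescence; concentration-effect curves fitted after normalization and correction.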
* marks the source's active call; other numbers are inactive results; i = inactive; ? = inconclusive; nt = not tested or not shown; [ ] = remark or other dose. The list is not random: actives were taken first. Their share in the collection is about 9.9%. Unless noted, calls follow the shape of the dose curve; as a rule, active = well fitted curve in the direction sought with a large enough effect; inconclusive = small, poorly fitted or top-dose-only effect, or another doubt; inactive = no such curve, though single readings can be large; an effect the other way counts as inactive or inconclusive.

SMILES	SW480 rerep	KB-3-1 cytotox	IL1B secr inh	MCF10A rereplic	KB-V1 MDR tox
Cc1cc(NC(=O)CCCn2nc([N+](=O)[O-])cc2C)no1	0.1%	i	-8.0	-0.2%	i
CCOC(=O)CNC(=S)N(Cc1ccc(C)cc1)Cc1ccc(C)o1	-2.6%	i	-55.2*	16.0%	16.4µM*
O=C(NCc1ccccc1)c1cccc(NC(=O)C2CCCC2)c1	-0.5%	i	-8.2	?	i
CC(=O)N1N=C(c2ccc(Br)cc2)CC1c1cn(C)c2ccccc12 (centres undefined)	23.9%	i	12.3	18.4µM*	?
COc1ccc(/C=C2/C(=O)OCc3cc(OC)c(OC)cc32)cc1	4.11µM*	?	-50.9*	?	3.66µM*
COc1c(C=O)c2c(c(OC)c1OC)-c1ccc(OC)c(=O)cc1C(NC(C)=O)CC2 (centres undefined)	0.103µM*	0.0092µM*	0.0	?	?
Cc1nc(-c2ccc(C(=O)Nc3ccc(F)cc3)cc2)cs1	1.8%	i	31.5	1.9%	?
Cc1cc(OCC(=O)Nc2cc(S(=O)(=O)N3CCOCC3)ccc2N2CCCC2)ccc1C(C)C	2.3%	i	?	10.6%	7.31µM*
Fc1ccc(-n2cc(-c3ccccc3)[n+]3c2SCC3)cc1	?	?	38.3	15.0%	i
C/C(=N\N=C(/N)c1nonc1N)c1ccc2c(c1)OCO2	-7.0%	6.51µM*	-18.7	0.3%	1.46µM*
c1ccc(CNc2nc(NCCc3ccncc3)c3sccc3n2)cc1	nt	i	-98.1*	nt	?
Cc1nc2ccc(S(=O)(=O)Nc3ccc(-c4nc5cccnc5s4)cc3)cc2s1	14.3%	i	19.5	6.51µM*	i
COc1ccccc1NC(=O)Nc1ccc(Cl)c(S(=O)(=O)Nc2ccccc2OC)c1	-3.2%	i	0.6	-2.1%	i
CCCn1nc(NC(=O)C(C)(C)C)c2cc3cc(OC)ccc3nc21	20.6µM*	i	63.9	14.6µM*	?
CCOC(=O)C1=CCN(S(=O)(=O)c2ccccc2Br)C1c1cccc(Cl)c1 (centres undefined)	nt	i	2.3	nt	i
COc1ccc(C(=O)/C=C/Nc2ccc(S(=O)(=O)Nc3onc(C)c3C)cc2)cc1	-7.9%	i	16.4	?	i
COc1ccc(-c2cc(C(F)(F)F)n3nc(C(=O)N(C)Cc4ccccc4)cc3n2)cc1OC	20.6µM*	i	-20.7	?	?
O=C(C[n+]1cccc2cccc(O)c21)c1ccc(Cl)cc1	nt	i	nt	nt	i
COc1ccc(C=CC(=O)C=CC=Cc2ccccc2)cc1	20.6µM*	?	-51.7*	?	i
Cc1ccc(NS(=O)(=O)c2ccc(C)c(NC(=O)COc3ccccc3)c2)c(C)c1	-5.6%	i	-4.0	0.6%	20.6µM*
CC(=O)NC(C)c1ccc(Cl)c(Cl)c1 (centres undefined)	3.8%	i	-22.8	?	i
CCOC(=O)c1ccc(NC(=O)C2=C(C)Nc3nc(SCc4ccc(Cl)cc4)nn3C2c2ccc(OC)cc2)cc1 (centres undefined)	nt	i	nt	nt	i
NC(=O)C1CCN(CC(=O)Nc2ccccc2Sc2ccccc2)CC1	-78.8%	i	-7.4	?	20.6µM*
CSc1ccc(C(=O)C2CCCN(C(=O)c3cc4cc(F)ccc4[nH]3)C2)cc1 (centres undefined)	?	?	-62.8*	18.3%	?
CC1=NN(c2ccccc2)C(=O)C1C(=O)C(=O)Nc1ccc(F)cc1 (centres undefined)	2.0%	i	-9.8	6.7%	i
SMILES	SW480 rerep	KB-3-1 cytotox	IL1B secr inh	MCF10A rereplic	KB-V1 MDR tox
CC(=O)c1cccc(NS(=O)(=O)c2ccc3c(c2)oc(=O)n3C)c1	-2.9%	?	17.1	1.3%	16.4µM*
Cc1ccc(OCC(=O)Nc2cc(S(=O)(=O)N3CCOCC3)ccc2N2CCCC2)cc1	?	i	-26.2	-1.9%	i
O=C(CNc1ccc(C(F)(F)F)cc1)Nc1cccc(S(=O)(=O)N2CCCC2)c1	0.2%	i	26.1	-2.9%	i
CCc1nn(CC(=O)NCc2cccnc2)c(=O)c2cc3occc3n12	-18.1%	i	5.1	-1.1%	i
O=C(CNC(=O)c1ccc2c(c1)OCO2)N/N=C/c1cccc([N+](=O)[O-])c1	4.2%	i	29.5	-4.0%	i
CCCCn1c(N)c(N(CC(C)C)C(=O)C2CCCO2)c(=O)[nH]c1=O (centres undefined)	-1.4%	i	14.0	-0.8%	i
Nc1nc2n(n1)C(=O)CC(c1ccccc1)N2 (centres undefined)	-10.1%	i	-6.7	-2.9%	i
Cc1nc(N2CCC(C)CC2)c2c(C)c(C(=O)Nc3ccc(C(F)(F)F)cc3)sc2n1	10.3%	i	-84.2*	?	?
CCOc1cccc(C(=O)Nc2ccc(N(CC)CC)cc2)c1	18.4µM*	?	-14.1	18.4µM*	i
COc1ccc(-c2cnc3c(NC=O)cc(-c4cccc(NS(C)(=O)=O)c4)cn23)cc1OC	nt	?	-24.0	nt	i
Cc1ccccc1C(=O)Nc1ccc(C(=O)N/N=C/c2ccc(O)cc2)cc1	-19.8%	i	-98.6*	?	i
CC12CCC(=O)C=C1CCC1C3CC(O)C(O)(C(=O)CO)C3(C)CC(O)C12F (centres undefined)	-4.7%	i	?	0.2%	i
Cc1ccc(C)c(Nc2nc3c(S(=O)(=O)c4ccc(C(C)C)cc4)nnn3c3ccsc23)c1	nt	?	nt	nt	i
O=C(NCc1ccc2c(c1)OCO2)c1ccc(Cl)c(S(=O)(=O)NCc2ccccc2)c1	-1.1%	i	-11.0	?	23.1µM*
COc1ccc(/C=c2\s/c(=C/C(=O)c3ccc(C)cc3)[nH]c2=O)cc1OC	23.5%	i	8.8	13µM*	i
O=C(/C=C/c1cccc(O)c1)c1cccnc1	?	i	-5.7	20.6µM*	?
CCc1ccccc1NC(=O)C(NS(=O)(=O)c1ccc2c(c1)CCC(=O)N2)c1ccccc1 (centres undefined)	nt	i	nt	nt	i
Cc1cccc(C)c1-n1nnnc1C(c1ccnc2ccccc12)N1CCN(c2ccccc2F)CC1 (centres undefined)	nt	?	22.9	nt	16.4µM*
O=[N+]([O-])c1nccn1CC(O)CO (centres undefined)	nt	i	16.5	nt	i
CCCCn1nc(NC(=O)COC)c2cc3ccc(C)cc3nc21	34.3%	i	-2.8	-4.1%	?
Cn1c(SCC(=O)Nc2nccs2)nnc1C12CC3CC(CC(C3)C1)C2	-1.3%	i	12.3	4.6%	20.6µM*
